Consider 5 compounds from PubChem BioAssay (EPA / NIEHS).

Assay [1] can be described thus: CCTE_Shafer_MEA_dev_mutual_information_norm: CCTE's Neural Network Formation Assay for Mutual Information Normalization, Shafer Lab (AID 2284091).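 As to AC50: potency is for a decrease in mutual information relative to DMSO.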 The protocol: CCTE_Shafer_MEA_dev assay is conducted using Axion Biosystems 48 well microelectrode array (MEA) plates and Maestro recording system. Each well of the MEA plate contains a grid of 16 microelectrodes embedded in the culture surface. Electrically active cells, such as neurons, can be cultured over the electrodes, and electrical activity in these cells can be recorded extracellularly. The spontaneous firing of neurons is captured from each electrode on a microsecond timescale providing both temporally and spatially precise data. […] The CCTE_Shafer_MEA_dev assay uses primary cultures of rat cortical neurons. Recordings are made on days post-plating 5, 7, 9 and 12. As these cultures mature over time, neural networks develop functional activity and form cohesive networks in which electrical activity can be highly coordinated. CCTE_Shafer_MEA_dev_mutual_information_norm is 1 of 19 assay components of the CCTE_Shafer_MEA_dev assay. It is a measure of shared information between electrodes during a recording in a microelectrode array (MEA) using Axion Biosystems Maestro 768 channel amplifier with the AxIS adaptive spike detector. To collapse across multiple recordings made on days post-plating 5, 7, 9 and 12, the trapezoidal area-under-the-curve of the component is calculated.Data from the assay component CCTE_Shafer_MEA_dev_mutual_information_norm was analyzed into 1 assay endpoint. This assay endpoint, CCTE_Shafer_MEA_dev_mutual_information_norm, was analyzed in the negative analysis fitting direction relative to DMSO as the negative control and baseline of activity. Using a type of functional reporter, gain or loss-of-signal activity can be used to understand electrical activity.
On the day prior to culture, each well was coated thoroughly with 150 uL of 0.05% polyethyleneimine (PEI, Sigma Cat P3143) in 50 mM HEPES (Sigma Cat H7523) at a pH of 8. The plate was incubated at 37C for one hour. PEI was rinsed out with 500 uL of sterile water three times. Plates were stored at 4C until the day of culture. This culture was plated at a seeding density of 1.5 x 10^5 cells/well on a 48-well MEA plate, prepared as described above. Cells were administered via a 25 uL media/laminin ([…]; Sigma Cat L2020-1MG) drop directly onto the microelectrode array, as adding the cells with the laminin results in better attachment than pre-coating with laminin. After 2 hours, an additional 475 uL of cortical media was added and the cells returned to the incubator. Exposure starts at day 0 of plating and is continued over twelve days of network development until the experiment is terminated. Cells are fed with fresh medium on DIV 5 and 9, following the recordings on those days. The entire volume of media in the well is exchanged and any vehicle or compound treatment is renewed. Complete details are found in OP-NHEERL/ISTD/SBB/TJS/2015-03-r0 (available on request, email shafer.tim@epa.gov). Measurement of the electrical activity is non-invasive, and recordings can be made from the same plate over multiple different days of the culture. In cortical neurons, this allows for the measurement of extracellular action potentials over the period during which networks form in the MEA plate.

Assay [2] in a line: CCTE_Shafer_MEA_dev_correlation_coefficient_mean: CCTE's Neural Network Formation Assay for Mean Correlation Coefficient, Shafer Lab (AID 2284093).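 As to AC50: well mean pairwise spike train correlation integrated as AUC over recording days 5 to 12; potency fitted for loss of correlation relative to DMSO vehicle wells.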 The gist of the method:
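Read-out: well-mean correlation coefficient of spike trains between electrode pairs, collapsed over four recording days as trapezoidal area-under-the-curve. Developing rat cortical neuron networks grown on MEAs received test chemical continuously from plating.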

Assay [3] in a line: UKN2_HCS_IMR90_neural_migration: University of Konstanz (UKN) Leist Lab Neural Crest Cell Migration Assay in human induced IMR90 Pluripotent Stem Cells (UKN2) (AID 2284204). The note with it: actives raise or lower the signal. The essentials: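 Migration of human IMR90-derived neural crest cells into a stopper-defined gap is imaged after 24 h chemical treatment. Activity is fitted bidirectionally relative to DMSO.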

A short description of assay [4]: UKN4_HCS_LUHMES_neurite_outgrowth: University of Konstanz (UKN) Leist Lab Neurite Outgrowth Assay in human LUHMES cells (UKN4) (AID 2284206). The note with it: actives raise or lower the signal. The essentials: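 Day 0 switch to differentiation medium; day 2 replate (30000 cells/well) without cAMP and GDNF; compounds added 30 min–2 h later. At 23.5 h, 30 min calcein-AM/H-33342 live stain, then imaging.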

Assay [5] in a line: IUF_NPC1b_proliferation_BrdU_72hr: Leibniz Research Institute for Environmental Medicine (IUF) 72-hour Neural Progenitor Cell Bromodeoxyuridine (BrdU) Proliferation Assay (NPC1b) (AID 2284207). The essentials:
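Proliferation of primary human neural progenitor cells: 72 h compound treatment at 37C, 5% CO2, pH 7.2-7.6, in EGF/FGF-containing medium. Readout is BrdU uptake (last 16 h) by chemiluminescent ELISA, normalised to DMSO.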

Assay [6] in a line: IUF_NPC1a_proliferation_area_72hr: Leibniz Research Institute for Environmental Medicine (IUF) 72-hour Neural Progenitor Cell Proliferation Area Assay (NPC1a) (AID 2284208). As for the experimental part:
IUF_NPC1 is a cell-based, multiplexed assay that uses hNPC, a human primary neural progenitor cells, with measurements taken at 72 hours after chemical dosing in a 96-well plate. Human neural progenitor cells (hNPC) are generated from human fetal brain cortex at gestational week (GW) 16-19. Grown in suspension culture and under proliferative conditions (proliferation media and growth factors), these cells represent neural progenitor cell proliferation. In the NPC1 assay, hNPC's are exposed to the test compound for 72h. Cell proliferation is assessed as an increase in sphere area using automated phase contrast imaging and as incorporation of Bromodeoxyuridine (BrdU) during DNA synthesis using a luminescence-based cell proliferation ELISA. In parallel, the cell viability is assessed using an alamar blue viability assay and the cytotoxicity using a lactate dehydrogenase dependent membrane integrity assay.IUF_NPC1a_proliferation_area_72hr is one of 4 assay components measured from the IUF_NPC1 assay. It is designed to measure cell proliferation as assessed by an increase in sphere area over 72 h using automated phase contrast imaging.Data from the IUF_NPC1a_proliferation_area component was analyzed at the endpoint IUF_NPC1a_proliferation_area in the positive analysis fitting direction relative to DMSO as the negative control and baseline of activity. Using a type of growth reporter, gain or loss-of-signal activity can be used to understand cell proliferation effects.
(§1) After the cell expansion period, the cells are cultured for up to four weeks in which they are passaged every week. Between one to three days after passaging, depending on the size chosen for passaging, spheres at a size of 0.3 mm are used in the assay. For the assessment of neural progenitor cell proliferation, the spheres are plated in poly-Hema coated 96-well U-bottom plates filled with proliferation medium containing growth factors (EGF and FGF). One 0.25 - 0.35 mm big sphere is plated in the middle of each well. Within 3 days NPCs proliferate and grow in size. Cultivation during the test method is performed at 37C and 5% CO2 at a pH of 7.2-7.6. As a positive control, spheres are cultivated in the absence of growth factors (EGF and FGF), which dramatically reduces proliferation. Exposure starts on the plating day (day 0) and is continued over three days, without chemical renewal, until the experiment is terminated. The assay is terminated by the assessment of cell viability, cytotoxicity, and proliferation by BrdU. All endpoints are generated from the same experimental run and from each well/sphere in the 96-well plate.

Assay [7] is described as follows: IUF_NPC1_viability_72hr: Viability Assessment at 72 hours in the Leibniz Research Institute for Environmental Medicine (IUF) Neural Progenitor Cell Proliferation Assay (NPC1) (AID 2284209). As for the experimental part:
IUF_NPC1 is a cell-based, multiplexed assay that uses hNPC, a human primary neural progenitor cells, with measurements taken at 72 hours after chemical dosing in a 96-well plate. Human neural progenitor cells (hNPC) are generated from human fetal brain cortex at gestational week (GW) 16-19. Grown in suspension culture and under proliferative conditions (proliferation media and growth factors), these cells represent neural progenitor cell proliferation. In the NPC1 assay, hNPC's are exposed to the test compound for 72h. Cell proliferation is assessed as an increase in sphere area using automated phase contrast imaging and as incorporation of Bromodeoxyuridine (BrdU) during DNA synthesis using a luminescence-based cell proliferation ELISA. In parallel, the cell viability is assessed using an alamar blue viability assay and the cytotoxicity using a lactate dehydrogenase dependent membrane integrity assay.IUF_NPC1_viability_72hr is one of 4 assay components measured from the IUF_NPC1 assay. It is designed to measure cell viability assessed as mitochondria-dependent reduction of resazurin to resorufin using the alamar blue cell viability assay. Viability is measured as a fluorescence signal (relative fluorescence unit) in a multiplate reader. Data from the IUF_NPC1_viability component was analyzed at the endpoint IUF_NPC1_viability in the positive analysis fitting direction relative to DMSO as the negative control and baseline of activity. Using a type of viability reporter, gain or loss-of-signal activity can be used to understand viability effects.
as §1

Assay [8] is described as follows: CCTE_Mundy_HCI_Cortical_Synap_Neur_Matur_NeuriteSpotCountPerNeuriteLength: CCTE's Synaptogenesis and Neurite Maturation Assay in rat cortical cells for Neurite Spot Count per Neurite Length, Mundy Lab (AID 2284210). The essentials: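 Primary rat cortical neurons, compound exposure DIV 7–12, 288.33 h endpoint. Hoechst, anti-MAP2 and anti-synaptophysin labelling; neurite-associated puncta per neurite length scored by automated imaging relative to DMSO controls.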

Assay [9] is described as follows: CCTE_Mundy_HCI_Cortical_Synap_Neur_Matur_BPCount: CCTE's Synaptogenesis and Neurite Maturation Assay in rat cortical cells for Branch Point Count, Mundy Lab (AID 2284211). The essentials:
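Rat primary cortical cultures, AraC added DIV 5; chemicals dosed DIV 7 through DIV 12. Fixed cells stained for MAP2, synaptophysin and Hoechst; neurite branch points counted by automated high-content imaging, fitted relative to DMSO.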

The nature of assay [10]: CCTE_Mundy_HCI_Cortical_NOG_NeuriteCount: CCTE's Neurite Outgrowth Assay in rat cortical cells for Neurite Count, Mundy Lab (AID 2284212).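 Also: cells fixed about two days after chemical exposure began.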 The essentials:
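Neurite number per cell from high-content imaging of betaIII-tubulin immunostaining, with Hoechst nuclear counterstain.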

The source made the active and inactive calls. The calls were made as follows: active = hit-call score of the fitted dose curve at least 0.9, where 1 is the maximum; inactive = score below 0.9.

`CN(C)CCCN1c2ccccc2Sc2ccc(Cl)cc21`: the AC50 (in general, the midpoint of the concentration-response curve, whichever way the signal moves) in assay [1] is 5.4 µM (active); in assay [2] it was 5.87 µM (active); in assay [3] it was 8.89 µM (active); in assay [4] it was 6.73 µM (active); in assay [5], 4.53 µM (active); in assay [6], 11.8 µM (active). Moreover, the AC50 in [7] is 18.8 µM (active); in [8], 28.4 µM (active); in assay [9], 12.8 µM (active).
For `COC(=O)[C@H]1[C@H]2C[C@@H]3c4[nH]c5cc(OC)ccc5c4CCN3C[C@H]2C[C@@H](OC(=O)c2cc(OC)c(OC)c(OC)c2)[C@@H]1OC`, the AC50 is 5.56 µM (active) in assay [1] and 10 µM (active) in [2].
As to `O=C1NC(=O)C(c2ccccc2)(c2ccccc2)N1`, the compound was called inactive in assay [1], in assay [2], in [3], in assay [4], in assay [5] and in assay [6]. Moreover, the result in assay [7] and in assay [8] was inactive.
`OCC(O)CO`: the compound was called inactive in [1], in assay [2], in [4], in assay [5], in assay [6] and in [7]. For the same compound, the call in assay [8], in assay [9] and in [10] was inactive.
Consider `CC(=O)CC(c1ccccc1)c1c(O)c2ccccc2oc1=O` (stereo unspecified), for which the result in assay [1], in [2], in assay [5], in assay [6], in assay [7] and in assay [8] was inactive. Besides, the compound was called inactive in assay [9] and in assay [10].
